This passage reports Potency and activity change, negative = inhibition results from PubChem BioAssay AID1964107 (National Center for Advancing Translational Sciences (NCATS), 2024).

Among all 31,000 compounds or so, about 360 (1.2%) were called active. Where a call stands in place of a potency, no number is given. Roughly 8% stayed inconclusive and do not appear here. Many of the other results were omitted from the sample, so actives are more common in it than they were. A number with no mark means an inactive call. Calls follow the shape of the full dose curve.
Potency is read from the fitted curve at half-maximal effect.

Sequence of Polyprotein P1234 (Chikungunya virus (strain S27-African prototype)) (Q8JUX6 whole entry, looked up): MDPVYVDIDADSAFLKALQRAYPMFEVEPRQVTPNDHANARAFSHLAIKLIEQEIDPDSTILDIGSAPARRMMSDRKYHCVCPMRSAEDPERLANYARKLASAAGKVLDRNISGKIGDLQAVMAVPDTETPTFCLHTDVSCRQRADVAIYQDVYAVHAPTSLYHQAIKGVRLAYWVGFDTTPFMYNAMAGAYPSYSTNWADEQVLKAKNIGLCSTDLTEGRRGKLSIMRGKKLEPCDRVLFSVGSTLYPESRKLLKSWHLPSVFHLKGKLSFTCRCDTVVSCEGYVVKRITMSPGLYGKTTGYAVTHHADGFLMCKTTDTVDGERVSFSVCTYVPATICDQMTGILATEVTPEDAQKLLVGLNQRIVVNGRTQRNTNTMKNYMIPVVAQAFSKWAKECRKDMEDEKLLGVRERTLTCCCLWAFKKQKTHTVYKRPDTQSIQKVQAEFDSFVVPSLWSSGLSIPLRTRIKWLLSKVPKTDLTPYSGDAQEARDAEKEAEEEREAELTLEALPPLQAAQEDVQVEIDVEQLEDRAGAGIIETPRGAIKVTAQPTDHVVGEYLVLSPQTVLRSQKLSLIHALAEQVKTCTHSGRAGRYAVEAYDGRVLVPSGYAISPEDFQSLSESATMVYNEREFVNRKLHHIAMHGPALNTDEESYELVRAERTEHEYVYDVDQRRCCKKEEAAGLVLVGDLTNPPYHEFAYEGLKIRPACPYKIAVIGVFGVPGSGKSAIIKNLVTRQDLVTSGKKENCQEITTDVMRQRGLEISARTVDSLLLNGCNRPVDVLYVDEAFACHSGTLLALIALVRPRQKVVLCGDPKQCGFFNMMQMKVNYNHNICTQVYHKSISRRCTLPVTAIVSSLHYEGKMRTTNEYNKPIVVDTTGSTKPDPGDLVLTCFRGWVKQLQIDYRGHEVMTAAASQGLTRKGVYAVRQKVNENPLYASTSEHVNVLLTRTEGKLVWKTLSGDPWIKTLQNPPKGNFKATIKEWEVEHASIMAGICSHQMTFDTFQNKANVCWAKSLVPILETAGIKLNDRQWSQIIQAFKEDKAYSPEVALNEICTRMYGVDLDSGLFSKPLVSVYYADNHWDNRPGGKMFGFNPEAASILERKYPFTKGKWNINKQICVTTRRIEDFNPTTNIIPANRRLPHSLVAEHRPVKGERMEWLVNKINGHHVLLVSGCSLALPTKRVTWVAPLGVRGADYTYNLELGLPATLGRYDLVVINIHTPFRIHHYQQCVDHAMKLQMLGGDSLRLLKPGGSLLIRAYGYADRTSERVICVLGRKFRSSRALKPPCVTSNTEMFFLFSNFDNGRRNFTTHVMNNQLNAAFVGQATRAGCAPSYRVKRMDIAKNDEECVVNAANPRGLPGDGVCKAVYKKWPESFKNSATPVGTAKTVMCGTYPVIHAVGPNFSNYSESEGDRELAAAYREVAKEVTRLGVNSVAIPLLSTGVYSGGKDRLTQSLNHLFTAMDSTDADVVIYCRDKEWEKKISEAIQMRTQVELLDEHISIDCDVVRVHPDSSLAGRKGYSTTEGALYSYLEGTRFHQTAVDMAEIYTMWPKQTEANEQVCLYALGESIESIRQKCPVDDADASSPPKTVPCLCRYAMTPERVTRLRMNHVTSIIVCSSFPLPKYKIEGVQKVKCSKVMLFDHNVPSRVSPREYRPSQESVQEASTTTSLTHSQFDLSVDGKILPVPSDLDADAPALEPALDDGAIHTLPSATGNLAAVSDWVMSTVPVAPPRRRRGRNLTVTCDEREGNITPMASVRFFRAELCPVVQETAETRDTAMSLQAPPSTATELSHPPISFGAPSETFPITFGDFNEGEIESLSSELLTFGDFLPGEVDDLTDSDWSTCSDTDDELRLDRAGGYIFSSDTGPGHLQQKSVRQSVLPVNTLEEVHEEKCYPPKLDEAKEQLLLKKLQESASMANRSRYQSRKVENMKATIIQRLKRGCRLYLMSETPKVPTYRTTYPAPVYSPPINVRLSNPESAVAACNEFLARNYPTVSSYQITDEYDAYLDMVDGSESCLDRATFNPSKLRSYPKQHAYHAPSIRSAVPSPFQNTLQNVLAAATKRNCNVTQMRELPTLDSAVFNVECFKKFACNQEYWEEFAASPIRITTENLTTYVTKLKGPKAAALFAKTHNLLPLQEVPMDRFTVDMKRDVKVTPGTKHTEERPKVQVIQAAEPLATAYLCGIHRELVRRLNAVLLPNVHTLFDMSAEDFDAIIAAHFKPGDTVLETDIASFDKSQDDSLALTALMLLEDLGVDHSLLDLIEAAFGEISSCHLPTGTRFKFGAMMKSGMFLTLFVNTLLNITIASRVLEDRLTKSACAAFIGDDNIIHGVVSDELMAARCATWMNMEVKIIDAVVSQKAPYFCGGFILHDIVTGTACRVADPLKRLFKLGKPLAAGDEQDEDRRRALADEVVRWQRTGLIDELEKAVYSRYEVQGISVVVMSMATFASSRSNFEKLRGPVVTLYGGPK

This experiment concerns the target Polyprotein P1234 (Chikungunya virus (strain S27-African prototype)) (UniProt Q8JUX6). Briefly: Primary qHTS for inhibitors of NSP2Pro chikungunya virus (CHIKV). Also: nearly all actives have a fitted effect of over 60% in size. To be noted: FRET peptide cleavage, fluorescence 1 h; series mostly up to 24.9 µM. From the text: PI: Natalia J. Martinez Ph.D. National Center for Advancing Translational Sciences (NCATS), National Institute of Health (NIH), Rockville, Maryland Chikungunya virus (CHIKV) is a mosquito-borne RNA virus that has emerged as one of the most important global arboviral threats in the last decade. Although the first CHIKV vaccine has recently been FDA approved for use in healthy adults at increased risk, to date, there are no available antiviral drugs for CHIKV infection. CHIKV nsP2 protease plays a crucial role in the processing of the viral polypeptide precursor to release enzymes required for viral replication, thus making it a promising drug target for antiviral discovery. Here, we established a high-throughput pipeline to identify small molecule inhibitors of nsP2 proteolytic activity. The pipeline is composed of a suite of 1,536-well in vitro assays to support quantitative high-throughput (qHTS) screening campaigns. Specifically, we developed a fluorescence resonance energy transfer (FRET)-based assay using a fluorogenic peptide substrate encompassing an endogenous cleavage site and purified recombinant protease domain (nsP2pro). Using this assay, we interrogated ~37,000 small molecules, including those in drug repurposing libraries as well as chemically diverse and medicinal chemistry-friendly compounds. Hits were selected for follow-up validation against full-length nsP2 and an additional peptide. FRET-based 1,536-well assays for papain, hepatitis C virus NS3-4A, and human furin proteases were implemented to characterize compound selectivity. […] Novel compounds were identified to be potential nsP2 inhibitors and molecular docking analyses were performed to explain the binding mode of selected hits. In vitro antiviral activity was evaluated for a subset of compounds using a high-throughput CHIKV infection assay. To our knowledge, the pipeline presented here is unprecedented for CHIKV antiviral discovery research.
PROTOCOL TABLE (as described by Inglese J, Shamu CE and Guy RK. 2007) SEQUENCE No. (e.g., 1, 2, 3, etc.); […] (e.g., Cells, Incubation, Reagent, etc.); VALUE; DESCRIPTION. 1; Control / Compound; 20 nL; Echo 655 acoustic dispenser, Greiner 1536-well solid bottom black plate. 2; Enzyme; 4 uL; BioRAPTR FRD liquid dispenser (Beckman Coulter). 3; Incubation; 15 min; room temperature. 4; Reagent; 4 uL; 2.5 uM Peptide 2 substrate. 5; Incubation; 1 hr; room temperature. 6; Detection; Fluorescence; WiewLux microplate reader (PerkinElmer), 525 nm excitation, 598/25 nm emission. NOTES (numbers refer to sequence numbers above). 1. Briefly, 20 nL DMSO, positive control ZnAc (20nM final concentration), and test compounds were transferred into a 1,536-well solid bottom black plate (789176-F, Greiner One) via Echo 655 acoustic dispenser (Beckman Coulter). For primary screens, compounds were tested at 7 concentrations, 1:3 dilution points ranging from 25 uM to 34 nM. Follow-up confirmatory screens were carried out at 11 concentrations, 1:3 dilution points from 25 uM to 0.42 nM. 2. Four uL nsP2pro enzyme mix (150 nM final concentration) in 10 mM Tris-HCl pH 8.0 with 0.01% Tween 20 assay buffer was dispensed into the plate using a BioRAPTR FRD liquid dispenser (Beckman Coulter). 3. The plate was incubated at room temperature (protected from light) for 15 min 4. Four microliter of peptide 2 substrate (2.5 uM final concentration) in assay buffer was added to the plate. 5. After 1 hour, plates were immediately read on a ViewLux high-throughput CCD imager (Exposure = 10 sec, Gain = High, Speed = Slow, Binning = 2X). The above assay was also incorporated in the NCATS HTS facility41, which allowed for robotic liquid and compound dispensing, microplate handling, and fluorescence reading.. REFERENCE: Inglese J, Shamu CE and Guy RK, Reporting data from high throughput screening of small molecule libraries, Nature Chemical Biology, 2007, 3(8): 438-441. doi.org/10.1038/nchembio0807-438.
Background: Quantitative high-throughput screening tests each substance at several concentrations.
In the case of `Cc1cc(C(=O)Nc2cccc(C(F)(F)F)c2)c2c(C)nn(-c3cccc(F)c3)c2n1`, the Potency result was “inactive”.

`O=C(Nc1ccc2ncnc(N3CCCCC3)c2c1)C1CCCCC1`: the Potency result is “inactive”.

For `COc1cccc(-c2cc(C(=O)N3CCN(c4ncccn4)CC3)c3cnn(C)c3n2)c1`, the Potency result is “inactive”.

As for `CCOc1ccc(CCNC(=O)c2c(C)oc3ncn(C)c(=O)c23)cc1`, the Potency result was “inactive”.

For the compound `COc1ccc(CCNC(=O)C(=O)NCC(c2ccco2)S(=O)(=O)c2cccs2)cc1OC` (stereo not given), the Potency entry was “inactive”.

Consider `O=S(=O)(c1ccc2c(c1)OCCCO2)N1CCN(S(=O)(=O)c2c(F)cccc2F)CC1`, for which the Potency entry is “inactive”.

Turning to `Cc1cc(F)ccc1NC(=O)CCC1CCCN(C(=O)c2ccc(Cl)s2)C1` (stereo not given), the Potency result was “inactive”.

In the case of `CCOc1ccc(NC(=O)c2c(NC(=O)Cc3ccccc3)sc3c2CCCCC3)cc1`, the Potency is 8.91 µM (active).

As to `CCOc1ccc(CCNC(=O)C2=C(C)C(=O)OC23CCC(C)CC3)cc1OCC` (stereo not given), the Potency result was “inactive”.

Consider `COc1cccc(Nc2ccc(N3CCN(C(C)=O)CC3)cc2)c1OC`, for which the Potency entry is “inactive”.

Consider `CCC(CC)c1nn2cc(-c3ccccc3)nc2s1`, for which the Potency result was “inactive”.

Consider `Cc1nc(C(=O)N2CCn3nc(Cc4ccccc4)cc3C2)cs1`, for which the Potency entry is “inactive”.

As for `O=C(O)c1ccc(CSc2nc3cccnc3n2Cc2cccc(F)c2)cc1`, the Potency entry is “inactive”.

Regarding `Cc1c(P(=S)(c2ccccc2)c2ccccc2)[n+]2ccccc2n1CCCCc1ccccc1`, the Potency result was “inactive”.

As for `COc1ccc(C2=Nn3c(nnc3-c3ccccc3OC)SC2)cc1OC1CCCC1`, the Potency entry was “inactive”.

Turning to `COc1ccc(-c2ccc3ncn(C4CC4)c(=O)c3n2)cn1`, the activity change, negative = inhibition is -5.28% [at 39.2 µM].

For the compound `CCOCCOC1CCN(S(=O)(=O)c2ccc(OC)cc2)CC1`, the Potency entry is “inactive”.

As to `Cc1ccc(C(=O)NC2CCN(C#N)CC2)cc1`, the Potency entry is “inactive”.

On to `C[C@H]1CC[C@@H]2N(C1)C[C@@H]1[C@H]([C@@H](O)[C@H](O)[C@]3(O)[C@H]1C[C@@]14OC5(O)[C@@H](C[C@@H](O)[C@@H]31)[C@]4(C)CC[C@@H]5O)[C@]2(C)O`, for which the activity change, negative = inhibition is 9.38% [at 10 µM].

As for `Cc1cnc(C(=O)N[C@H]2CCCCC/C=C\[C@@H]3C[C@@]3(C(=O)NS(=O)(=O)C3CC3)NC(=O)[C@@H]3C[C@@H](Oc4nc5ccccc5c5ccccc45)CN3C2=O)cn1`, the Potency entry is “inactive”.

For `CN1CCN(C(=O)c2ccc(-c3cnc4c(O)ccc(C(=O)O)c4c3)cc2)CC1`, the Potency result is “inactive”.

In the case of `N#Cc1cc(-c2nc(Nc3ccc(F)c(F)c3)c3ccccc3n2)ccn1`, the Potency result is “inactive”.

Take `Cn1c(C(=O)N2CCC(C(=O)N3CCN(c4ccccc4)CC3)CC2)cc2sccc21`: the Potency result is “inactive”.

Regarding `NC(=O)c1noc([C@H](CCCC2CCCCC2)CC(=O)NO)n1`, the Potency result was “inactive”.

For the compound `CCC(CC)[C@H](NC(C)=O)[C@@H]1[C@H](O)[C@@H](C(=O)O)C[C@H]1N=C(N)N`, the activity change, negative = inhibition was -4.24% [at 0.199 µM].
